# PubChem BioAssay (Tox21)
# A number with no mark means an inactive call. Activity calls are given as the source filed them. The call rests on the fitted dose curve; in most records, active means well fitted curve in the direction sought with a large enough effect in the repeat runs; inconclusive means weak or mixed curves; inactive means flat fitted curve, though single readings scatter. Non-standard residues stand in square brackets, D forms with d. Residues, ends and D or L forms follow the SMILES beside them. *: point of attachment. Sta = CC(C)C[C@H](N)[C@@H](O)CC(=O)O; Isovaleryl = CC(C)CC(=O)*
# Assay: qHTS assay to test for compound auto fluorescence at 590 nm (red) in HepG2 cell free culture (AID 720684)
# Details: cell-free medium autofluorescence, red 540/590 nm; series mostly up to 91.3 µM
# Method in brief: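 Plate contents were MEM with 10% FBS plus test compound or DMSO, no cells. Fluorescence was recorded with 540 nm excitation and 590 nm emission.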
# On the % scale 0 is the no-effect control and ±100 the full control effect.
Compound,outcome,"fluorescence, % of Rose Bengal"
Cc1ccc(N)nc1,inactive,–
O=C(O)Cc1c(Cl)ccc(Cl)c1Cl,inactive,–
Cc1ccccc1OCC(=O)O,inactive,–
O=C(O)Cc1ccccc1Oc1ccc(Cl)cc1Cl,inactive,–
CN(C)CCc1c[nH]c2ccc(C[C@H]3COC(=O)N3)cc12,inactive,–
O=C(c1ccccc1)c1cccc(O)c1,inactive,–
Cc1ccccc1C#N,inactive,–
CC(C)(C)NCC(O)COc1cccc2c1CCC(=O)N2 (configuration not stated),–,-0.307% [at 18.6 µM]
CCCCN(CCCC)CCCCCCN(CCCC)CCCC,inactive,–
CC[C@@]1(c2ccccc2)NC(=O)N(C)C1=O,inactive,–
CC(=O)Oc1ccc(C(C)=O)cc1,inactive,–
CN(C)c1cc(NC(=O)CNC(C)(C)C)c(O)c2c1C[C@H]1C[C@H]3[C@H](N(C)C)C(=O)C(C(N)=O)=C(O)[C@@]3(O)C(=O)C1=C2O,inactive,–
COC(=O)N/N=C/c1c[n+]([O-])c2ccccc2[n+]1[O-],inactive,–
C=CCn1cc[n+](C)c1,inactive,–
CCC(=O)OCCOc1ccccc1,inactive,–
CC1=C(O)C(=O)CO1,inactive,–
CCCCC(CC)COC(=O)CC#N (configuration not stated),inactive,–

Compound,outcome,"fluorescence, % of Rose Bengal"
C[C@]12C=CC(=O)C=C1[C@@H](F)C[C@@H]1[C@@H]2[C@@H](O)C[C@@]2(C)[C@H]1CC[C@]2(O)C(=O)CO,inactive,–
COC(=O)/C=C(\C)CCC=C(C)C,inactive,–
CN(C)c1ccncc1,inactive,–
C/C=C/C(=O)CCCC,inactive,–
CCCC(=O)C(CC)Sc1ccoc1C (configuration not stated),inactive,–
CCCCC(CC)CCC(CC(C)C)OS(=O)(=O)O (configuration not stated),inactive,–
O=S(=O)(O)c1cc(I)c(O)c2ncccc12,inactive,–
COC(=O)c1c(C)cc(O)c(C)c1O,inactive,–
CCCCCCCOC(C)=O,inactive,–
O=C[C@@H](O)[C@H](O)[C@H](O)CO,inactive,–
CCCCCC(=O)CC,inactive,–
CC(C)CC(=O)N[C@H](C(=O)N[C@H](C(=O)N[C@@H](CC(C)C)[C@@H](O)CC(=O)N[C@@H](C)C(=O)N[C@@H](CC(C)C)[C@@H](O)CC(=O)O)C(C)C)C(C)C (Isovaleryl-VV[Sta]A[Sta]-OH),inactive,–
CCC(C)(C)C,inactive,–
CCCCCCCCOCCC#N,inactive,–
Cc1ccc(O)c([N+](=O)[O-])c1,inactive,–
CC1(C)CC(N)CC(C)(C)N1,inactive,–
O=C(O)P(=O)(O)O,inactive,–

# Assay: qHTS assay to test for compound auto fluorescence at 460 nm (blue) in HepG2 cell free culture (AID 720685)
# Details: Cell-free culture medium, blue autofluorescence 405/460 nm; series mostly up to 91.3 µM
# Method in brief: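 Compound (23 nL) or DMSO pinned into cell-free MEM with 10% FBS; blue fluorescence read at 405/460 nm excitation/emission, expressed as auto-fluorescence equivalency to triamterene.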
Compound,outcome,"fluorescence, % of fluorescent control"
Cc1ccc(N)nc1,inactive,–
O=C(O)Cc1c(Cl)ccc(Cl)c1Cl,inactive,–
Cc1ccccc1OCC(=O)O,inactive,–
O=C(O)Cc1ccccc1Oc1ccc(Cl)cc1Cl,inactive,–
CN(C)CCc1c[nH]c2ccc(C[C@H]3COC(=O)N3)cc12,inactive,–
O=C(c1ccccc1)c1cccc(O)c1,inactive,–
Cc1ccccc1C#N,inactive,–
CC(C)(C)NCC(O)COc1cccc2c1CCC(=O)N2 (configuration not stated),–,-0.0069% [at 18.6 µM]
CCCCN(CCCC)CCCCCCN(CCCC)CCCC,inactive,–
CC[C@@]1(c2ccccc2)NC(=O)N(C)C1=O,inactive,–
CC(=O)Oc1ccc(C(C)=O)cc1,inactive,–
CN(C)c1cc(NC(=O)CNC(C)(C)C)c(O)c2c1C[C@H]1C[C@H]3[C@H](N(C)C)C(=O)C(C(N)=O)=C(O)[C@@]3(O)C(=O)C1=C2O,inactive,–
COC(=O)N/N=C/c1c[n+]([O-])c2ccccc2[n+]1[O-],inactive,–
C=CCn1cc[n+](C)c1,inactive,–
CCC(=O)OCCOc1ccccc1,inactive,–
CC1=C(O)C(=O)CO1,inactive,–
CCCCC(CC)COC(=O)CC#N (configuration not stated),inactive,–

Compound,outcome,"fluorescence, % of fluorescent control"
C[C@]12C=CC(=O)C=C1[C@@H](F)C[C@@H]1[C@@H]2[C@@H](O)C[C@@]2(C)[C@H]1CC[C@]2(O)C(=O)CO,inactive,–
COC(=O)/C=C(\C)CCC=C(C)C,inactive,–
CN(C)c1ccncc1,inactive,–
C/C=C/C(=O)CCCC,inactive,–
CCCC(=O)C(CC)Sc1ccoc1C (configuration not stated),inactive,–
CCCCC(CC)CCC(CC(C)C)OS(=O)(=O)O (configuration not stated),inactive,–
O=S(=O)(O)c1cc(I)c(O)c2ncccc12,inactive,–
COC(=O)c1c(C)cc(O)c(C)c1O,inactive,–
CCCCCCCOC(C)=O,inactive,–
O=C[C@@H](O)[C@H](O)[C@H](O)CO,inactive,–
CCCCCC(=O)CC,inactive,–
CC(C)CC(=O)N[C@H](C(=O)N[C@H](C(=O)N[C@@H](CC(C)C)[C@@H](O)CC(=O)N[C@@H](C)C(=O)N[C@@H](CC(C)C)[C@@H](O)CC(=O)O)C(C)C)C(C)C (Isovaleryl-VV[Sta]A[Sta]-OH),inactive,–
CCC(C)(C)C,inactive,–
CCCCCCCCOCCC#N,inactive,–
Cc1ccc(O)c([N+](=O)[O-])c1,inactive,–
CC1(C)CC(N)CC(C)(C)N1,inactive,–
O=C(O)P(=O)(O)O,inactive,–

# Assay: qHTS assay to test for compound auto fluorescence at 535 nm (green) in HepG2 cell free culture (AID 720686)
# Details: Cell-free medium, green autofluorescence 485/535 nm; series mostly up to 91.3 µM
Compound,outcome,"fluorescence, % of fluorescein control"
Cc1ccc(N)nc1,inactive,–
O=C(O)Cc1c(Cl)ccc(Cl)c1Cl,inactive,–
Cc1ccccc1OCC(=O)O,inactive,–
O=C(O)Cc1ccccc1Oc1ccc(Cl)cc1Cl,inactive,–
CN(C)CCc1c[nH]c2ccc(C[C@H]3COC(=O)N3)cc12,inactive,–
O=C(c1ccccc1)c1cccc(O)c1,inactive,–
Cc1ccccc1C#N,inactive,–
CC(C)(C)NCC(O)COc1cccc2c1CCC(=O)N2 (configuration not stated),–,-0.0625% [at 18.6 µM]
CCCCN(CCCC)CCCCCCN(CCCC)CCCC,inactive,–
CC[C@@]1(c2ccccc2)NC(=O)N(C)C1=O,inactive,–
CC(=O)Oc1ccc(C(C)=O)cc1,inactive,–
CN(C)c1cc(NC(=O)CNC(C)(C)C)c(O)c2c1C[C@H]1C[C@H]3[C@H](N(C)C)C(=O)C(C(N)=O)=C(O)[C@@]3(O)C(=O)C1=C2O,inactive,–
COC(=O)N/N=C/c1c[n+]([O-])c2ccccc2[n+]1[O-],inactive,–
C=CCn1cc[n+](C)c1,inactive,–
CCC(=O)OCCOc1ccccc1,inactive,–
CC1=C(O)C(=O)CO1,inactive,–
CCCCC(CC)COC(=O)CC#N (configuration not stated),inactive,–

Compound,outcome,"fluorescence, % of fluorescein control"
C[C@]12C=CC(=O)C=C1[C@@H](F)C[C@@H]1[C@@H]2[C@@H](O)C[C@@]2(C)[C@H]1CC[C@]2(O)C(=O)CO,inactive,–
COC(=O)/C=C(\C)CCC=C(C)C,inactive,–
CN(C)c1ccncc1,inactive,–
C/C=C/C(=O)CCCC,inactive,–
CCCC(=O)C(CC)Sc1ccoc1C (configuration not stated),inactive,–
CCCCC(CC)CCC(CC(C)C)OS(=O)(=O)O (configuration not stated),inactive,–
O=S(=O)(O)c1cc(I)c(O)c2ncccc12,inactive,–
COC(=O)c1c(C)cc(O)c(C)c1O,inactive,–
CCCCCCCOC(C)=O,inactive,–
O=C[C@@H](O)[C@H](O)[C@H](O)CO,inactive,–
CCCCCC(=O)CC,inactive,–
CC(C)CC(=O)N[C@H](C(=O)N[C@H](C(=O)N[C@@H](CC(C)C)[C@@H](O)CC(=O)N[C@@H](C)C(=O)N[C@@H](CC(C)C)[C@@H](O)CC(=O)O)C(C)C)C(C)C (Isovaleryl-VV[Sta]A[Sta]-OH),inactive,–
CCC(C)(C)C,inactive,–
CCCCCCCCOCCC#N,inactive,–
Cc1ccc(O)c([N+](=O)[O-])c1,inactive,–
CC1(C)CC(N)CC(C)(C)N1,inactive,–
O=C(O)P(=O)(O)O,inactive,–
